D1 potentiator: human D1 dopamine receptor positive modulation; P21728; HEK293 TREx D1 cells, calcium flux, dopamine EC20 potentiation; potentiation, % at 10 µM; actives 0.036% (n = 360,000); in the data active means potentiation above about 30%; further: 0% is about no effect
Target sequence (P21728 whole entry, looked up): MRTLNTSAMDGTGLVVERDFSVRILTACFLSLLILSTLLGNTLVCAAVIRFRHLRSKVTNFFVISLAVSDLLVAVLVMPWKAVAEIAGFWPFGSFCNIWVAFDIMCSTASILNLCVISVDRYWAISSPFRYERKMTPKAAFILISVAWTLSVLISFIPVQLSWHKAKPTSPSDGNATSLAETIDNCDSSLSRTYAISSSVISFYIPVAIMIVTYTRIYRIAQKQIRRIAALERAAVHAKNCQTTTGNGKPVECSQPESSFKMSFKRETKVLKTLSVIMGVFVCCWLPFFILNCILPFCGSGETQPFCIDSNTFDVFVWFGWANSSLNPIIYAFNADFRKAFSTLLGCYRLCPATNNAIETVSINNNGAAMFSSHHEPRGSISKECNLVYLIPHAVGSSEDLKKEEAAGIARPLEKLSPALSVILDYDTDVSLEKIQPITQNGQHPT
D1 antag: human D1 dopamine receptor antagonism; P21728; HEK293 TREx D1 cells, calcium flux, dopamine EC80; active compounds read low; activity change, negative = inhibition, % at 10 µM; actives 3.2% (n = 360,000); in the data active means activity change below about -30%; further: on the % scale 0 is the no-effect control and ±100 the full control effect
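Kinetic fluorescence of a calcium dye serves as the read-out. D1-expressing Hek293 Trex cells, induced overnight at 30 C, are exposed to compound for 180 s before an EC80 dopamine addition, then read 180 s further.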
DRD3 antagonist: blocks the human D3 dopamine receptor. P35462. actives 2.5% (n = 360,000). D3R cells, DiscoveRx beta-arrestin luminescence, antagonist mode; active compounds read low. AID 652054. max response, negative = inhibition, %; in the data active means max response below about -50%; inconclusive means no clear call, values can overlap the other calls; further: on the % scale 0 is the no-effect control and ±100 the full control effect
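Cells plated overnight at 1500 cells/well, then exposed to library compounds with dopamine controls for 90 minutes at 37 degrees C. DiscoveRx reagent added for 30–60 minutes at room temperature; luminescence read, quantitative HTS format.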
D1 agonist: human D1 receptor agonism. actives 1% (n = 360,000). AID 504660. activation, % at 2 µM. HEK293 T-REx D1 cells, calcium flux, agonist mode; in the data active means activation above about 30%; further: 0% is about no effect
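Tetracycline-induced HEK293 TREx D1 cells, force-coupled to calcium signalling, were dye-loaded with a no-wash calcium kit. Compound was pin-added after a 10 s baseline. Fluorescence was read kinetically at 1 cycle/s for 180 s, with calcium rises flagged as agonism.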
BCR signal inh: inhibitors of chronic active B-cell receptor signaling; ABC-DLBCL IkBa-CBG/CBR reporter, luminescence ratio, 4 h; Potency, µM (series often up to 46.1 µM), for inactives: top-dose activity change, negative = inhibition, hits mostly inhibitors; actives 0.05% (n = 340,000); active means well fitted inhibition curve with a large enough effect in the signal ratio, with a control signal flat, not every such curve was filed as active; inconclusive means small, poorly fitted or top-dose-only effect, or effect the other way, or a change in a side signal; the % refers to the signal ratio;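 further: potency means the concentration at half of the fitted maximal effect; plate controls were basal doxycycline-induced cells for no effect and cells given 10 µM MG132 for full effect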
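TMD8 human ABC-DLBCL cells with doxycycline-inducible IκBα–green luciferase fusion and unfused red luciferase, in 0.5% FBS medium; compounds up to 46 uM, 4 h at 37C. Green/red luminescence ratio, filter-overlap corrected, fitted to concentration-response curves.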
D3 ag: agonists of human D3 dopamine receptor; P35462; D3R DiscoveRx beta-arrestin cells, luminescence, 90 min; max activation, %; actives 0.58% (n = 410,000); in the data active means max activation above about 30%; further: 0% is about no effect
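Agonist mode: compounds and dopamine controls were applied to plated cells for 90 min at 37 degrees C after an overnight attachment at 1500 cells/well. Luminescent read-out followed 30 - 60 minutes at room temperature with DiscoveRx detection reagent.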
Active calls of the source: *; ? = inconclusive; . = no result given; ! = not confirmed by another sample. The list is not random: actives were taken first. Their share in the collection is about 6%.

SMILES | D1 potentiator | D1 antag | DRD3 antagonist | D1 agonist | BCR signal inh | D3 ag
Cn1c(C(=O)NCc2ccccc2F)cc2oc3ccccc3c21 | -8 | -57* | . | 3 | . | -2
N#Cc1nc(Cc2ccccc2)oc1NCc1cccnc1 | -6 | -25 | -1 | 2 | -12% | 5
CCCCN(CCCC)c1ccc(C(=O)c2ccccc2C(=O)O)c(O)c1 | -7 | -18 | -81* | 12 | 25% | -9
Fc1ccc(CNn2cnnc2SCc2ccc(F)cc2)cc1 | 0 | -7 | -9 | 4 | 1% | 41*
COc1ccc(NC(=O)CSc2c(C)n[nH]c2C)cc1 | -1 | -7 | -3 | 0 | 11% | -12
O=c1cc(-c2ccc(O)c(O)c2)oc2cc(O)cc(O)c12 | 4 | 23 | 55 | 8 | ? | 43*
COc1ccc(Br)cc1CNC(=O)c1cnc2sc(N3CCCC3)nn2c1=O | -4 | 7 | . | -1 | . | 9
Cc1ccc(NS(=O)(=O)c2cccc(C(=O)NCC(c3cccs3)N(C)C)c2)cc1 (stereo unspecified) | -2 | -4 | -24 | 15 | 0% | -18
Cc1cc(C)c(NC(=O)C2=COCCO2)c(C)c1 | -7 | -33* | -1 | 0 | 0% | 6
O=C(NCCNc1nccc(C(F)(F)F)n1)c1cccc(C(F)(F)F)c1 | 1 | -34* | -15 | 8 | 7% | -17
Cn1c(=O)c(=O)n(C)c2cc(N3CCCC3)c(NC(=O)c3ccccc3F)cc21 | 0 | 1 | . | 0 | . | 1
Cc1[nH]nc2c(=S)[nH]c(=O)[nH]c12 | . | . | -13 | . | . | -5
Cc1ccc(C(=O)Oc2cc(C)n(C)c(=O)c2)cc1 | -2 | -10 | 91 | 2 | ? | 35*
CCC(C(=O)Nc1cc(-c2nc3cccnc3s2)ccc1C)c1ccccc1 (stereo unspecified) | 3 | 35 | . | 0 | . | 9
Cc1nc(SCC(=O)N2c3ccccc3Sc3ccccc32)n[nH]1 | 0 | 0 | -57* | 0 | ? | -7
Cc1c(C(=O)N2CCN(CCc3ccccc3)CC2)oc2ccccc12 | -3 | -32* | -86* | 2 | 7% | -26
CCC(=O)NC(c1ccc(C)s1)c1cc(Cl)c2cccnc2c1O (stereo unspecified) | -7 | -58* | . | 10 | . | .
CCOc1cc(C(=O)Nc2ccc(N3CCOCC3)cc2)cc(Br)c1OC | -2 | 9 | 0 | 0 | 6% | 2
CCS(=O)(=O)c1ncc(N(Cc2ccco2)Cc2sccc2C)c(C(=O)Nc2ccc(C)cc2C)n1 | -2 | -4 | . | 5 | . | 6
COc1ccc(-c2nc3cc(NC(=O)COc4ccccc4C)ccc3o2)cc1 | 4 | -54* | . | 10 | . | 11
O=C(Nc1ccc2ncccc2c1)c1cccc(Br)c1 | 4 | 6 | 6 | -2 | ? | -3
O=S(=O)(c1ccc(Cl)s1)N1CCN(Cc2ccccc2)CC1 | -2 | -7 | -59* | 3 | -1% | -10
NC(=O)C1CCN(S(=O)(=O)c2ccccc2[N+](=O)[O-])CC1 | 1 | 3 | -1 | 1 | -1% | 6
CC(C)C[C@H]1CN([C@@H](Cc2ccccc2)CN2CCC[C@@H]2CN2C(=O)C(=O)NC[C@@H]2Cc2ccccc2)C(=O)C(=O)N1CCc1ccccc1 | . | . | -65* | . | . | -15
Cc1cc2c(s1)c1cnn(Cc3ccc(Cl)cc3)c(=O)c1n2C | -5 | -9 | . | 4 | . | .
SMILES | D1 potentiator | D1 antag | DRD3 antagonist | D1 agonist | BCR signal inh | D3 ag
CCOc1ccc(CCNC(=O)C2CCN(C(=O)c3cc4sccc4n3CC)CC2)cc1OCC | -7 | -8 | . | 10 | . | -4
CCC(C)C(CO)NCCCn1cnc(C(=O)Nc2ccc(C)c(C)c2)n1 (stereo unspecified) | . | . | 7 | . | . | 6
CCc1ccccc1NC(=O)CSc1ncc2c(n1)-c1cc(Cl)ccc1N(Cc1ccccc1)S2(=O)=O | 1 | -50* | . | 1 | . | -2
CCOC1(OCC)N=C(N)C2(C#N)C(c3cccc(C)c3)C12C#N (stereo unspecified) | -2 | -82* | -21 | 0 | 0% | 5
COc1ccc(C2C=C(c3ccccc3)Nc3nc(NC(=O)/C=C/c4ccc(Cl)cc4)nn32)cc1 (stereo unspecified) | 1 | -77* | . | 1 | . | 5
O=C(CCCN=C1NS(=O)(=O)c2ccccc21)OCC(=O)c1ccc(F)cc1 | 2 | -8 | 1 | 56* | 3% | 1
CCC(=O)N(CCCN(C)C)c1nc(-c2cc(OC)ccc2OC)cs1 | -1 | 8 | ? | 8 | 1% | -7
Cc1ccc(OCCN2CCNCC2)c([N+](=O)[O-])c1 | -1 | 14 | -87* | 5 | 1% | -11
O=C(COc1ccccc1F)Nc1ccc2nc(SCc3ccccc3)sc2c1 | -2 | -5 | . | 15 | . | 3
CC1(C(=O)Nc2cccc(C(F)(F)F)c2)Cc2c(-c3ccc4c(c3)OCO4)ccnc2O1 (stereo unspecified) | . | . | -59* | . | . | -15
O=C(O)c1cccc(S(=O)(=O)Nc2ccc3[nH]c(=O)[nH]c3c2)c1 | -8 | 3 | -24 | 1 | 8% | -10
COc1ccc(CNc2nc3nc(C)cc(C)n3n2)cc1OC | -2 | 9 | -56* | -3 | -6% | 5
CCOC(=O)C1[C@H]2C(=O)N(C(C)c3ccc(OC)cc3)C[C@]23C=C[C@H]1O3 (stereo partly specified) | 2 | -41* | 23 | 0 | -2% | 1
CCN(Cc1ccccc1)S(=O)(=O)c1ccc(C(=O)Nc2nnc(-c3ccccc3OC)o2)cc1 | 12 | -12 | -86* | 4 | ? | 9
CCc1ccc(NC(=O)c2sc3nc(C)c(Cl)c(C)c3c2NC(=O)c2ccccc2)cc1 | -2 | 7 | . | -1 | . | 1
O/N=C/c1cc2ccccc2n1Cc1ccccc1F | -2 | 22 | -53* | -1 | 0% | -5
CC1(C(=O)NCCC#N)CCN1C(=O)C1(c2ccccc2)CC1 (stereo unspecified) | . | . | -63* | . | . | -10
CCCCN1C(=O)C(CC(=O)NC2CCCC2)CC(C(=O)N2CCOCC2)=C1C (stereo unspecified) | . | . | 1 | . | . | -2
Cc1ccc(CN=c2c([N+](=O)[O-])nn(-c3cccc(Cl)c3)n2O)cc1 | -5 | -34* | -14 | 4 | 5% | 3

From PubChem BioAssay
